Screens deposited in PubChem BioAssay by National Center for Advancing Translational Sciences (NCATS).
G9a block: qHTS Assay for Inhibitors of Histone Lysine Methyltransferase G9a | G9a H3K9 monomethylation, AlphaScreen, 2 h | Histone-lysine N-methyltransferase EHMT2 (Homo sapiens), Q96KQ7 | 8.8% of 350,000 active | Potency, µM (highest dose often 102 µM), without a hit: at the top dose activity, negative = inhibition, usual class: inhibitors | AID 504332, 2011; also: % is scaled to controls: 0 for no effect and ±100 for the full control effect; nearly all actives have a fitted effect of over 75% in size
Target sequence (Q96KQ7 913-1193 limits assumed): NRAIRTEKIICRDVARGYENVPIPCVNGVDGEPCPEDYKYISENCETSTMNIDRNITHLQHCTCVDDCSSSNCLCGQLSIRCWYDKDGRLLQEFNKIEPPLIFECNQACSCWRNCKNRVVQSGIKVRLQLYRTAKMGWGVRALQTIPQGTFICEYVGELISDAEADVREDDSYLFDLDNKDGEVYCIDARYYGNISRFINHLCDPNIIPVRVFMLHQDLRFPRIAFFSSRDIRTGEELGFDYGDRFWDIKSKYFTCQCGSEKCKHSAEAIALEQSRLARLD
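G9a (20 nM) was preincubated 15 min with compound, then reacted 2 h at room temperature with 500 nM biotin-H3K9 peptide and 20 µM SAM. Monomethyl-H3K9 detected by AlphaScreen using anti-H3K9me1 antibody.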
JMJD2A Tudor: qHTS Assay for Inhibitors of JMJD2A-Tudor Domain; Lysine-specific demethylase 4A (Homo sapiens), O75164; AlphaScreen JMJD2A-Tudor / H3K4me3 peptide binding; Potency, µM (series often up to 114 µM), inactives show top-dose activity change, negative = inhibition, most hits filed as inhibitors; 4.4% of 390,000 active; AID 504339, 2011; also: % is scaled to controls: 0 for no effect and ±100 for the full control effect; nearly all actives have a fitted effect of over 50% in size
Sfp PPTase inh: qHTS Assay for Inhibitors of Bacillus subtilis Sfp phosphopantetheinyl transferase (PPTase); AID 1490, 2009; Biochemical Sfp PPTase activity, qHTS; 4'-phosphopantetheinyl transferase ffp (Bacillus subtilis), Q9F4F7; Potency, µM, without a hit: largest response in the series, negative = inhibition, hits mostly inhibitors; 3.5% of 310,000 active;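 also: the enzyme is Sfp with the accession as filed and its product quenches rhodamine fluorescence; 0% = enzyme reaction without inhibitor and -100% = no enzyme wells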
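With Hepes-Na pH 7.6 buffer containing 10 mM MgCl2, Sfp (15 nM) modified BHQ-2-YbbR (12.5 uM) using rhodamine-CoA (5 uM). Two reads 30 minutes apart at 525/598 nm yielded each well's rate.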
HP1b binding inh: HTS for Inhibitors of HP1-beta Chromodomain Interactions with Methylated Histone Tails; AlphaScreen HP1-beta / biotin-H3K9me3 peptide binding; Potency, µM (doses to about 114 µM), inactives show top-dose activity change, negative = inhibition, most hits filed as inhibitors; 0.56% of 390,000 active; AID 540317, 2011; also: nearly all actives have a fitted effect of over 70% in size
Target sequence (P83916 whole entry, looked up): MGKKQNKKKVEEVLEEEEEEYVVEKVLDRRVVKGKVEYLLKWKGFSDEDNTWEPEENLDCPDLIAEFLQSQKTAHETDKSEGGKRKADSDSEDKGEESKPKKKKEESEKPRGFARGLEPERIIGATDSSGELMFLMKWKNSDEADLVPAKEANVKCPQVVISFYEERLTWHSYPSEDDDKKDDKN
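AlphaScreen: HP1-beta (50 nM) preformed 30 min with biotin-H3(1-18)K9me3 peptide (50 nM) in PBS pH 7.4, 0.01% Tween-20. Compound added for 30 min at RT, then streptavidin donor/nickel chelate acceptor beads (10 ug/mL) for 30 min.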
BAZ2B inh: qHTS Assay for Inhibitors of BAZ2B; Potency, µM (titrated, usually from 114 µM), inactives show at the top dose activity change, negative = inhibition, most hits filed as inhibitors; 4.4% of 360,000 active; AID 504333, 2011; Bromodomain adjacent to zinc finger domain protein 2B (Homo sapiens), Q9UIF8; AlphaScreen BAZ2B-H3K14Ac peptide displacement; also: % is scaled to controls: 0 for no effect and ±100 for the full control effect; nearly all actives have a fitted effect of over 60% in size
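AlphaScreen displacement: compounds (up to 110uM) incubated 30 min at room temperature with a preformed 50 nM BAZ2B/50 nM biotinylated H3K14Ac peptide complex in PBS pH 7.4 with Tween-20. Donor and acceptor beads at 10 ug/mL final added, 20 min light-protected before reading.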
Active calls of the source: *; ? = inconclusive; / = no result shown; ! = not confirmed by another sample; [ ] = dose if it differs, or a comment. Rows were chosen to be rich in hits. Some 12% of all compounds tested hit in one or more screens of this group. Calls follow the shape of the dose curve; as a rule, active = well fitted curve in the direction sought with a large enough effect; inconclusive = small, poorly fitted or top-dose-only effect, or another doubt; inactive = no such curve, though single readings can be large; an effect the other way counts as inactive or inconclusive. Potency is read from the fitted curve at half-maximal effect.

SMILES	G9a block	JMJD2A Tudor	Sfp PPTase inh	HP1b binding inh	BAZ2B inh
COc1cc(CNCCc2ccc3c(c2)OCO3)cc(OC)c1OC	5µM*	0.79µM*	-19%	?	56µM*
Cc1cccc(-n2c(-c3cccs3)nc3ccccc3c2=O)c1	0%[59 µM]	?	4%	13%	79µM*
Nc1ccc2c(c1)Cc1cc([N+](=O)[O-])ccc1-2	50µM*	-10%	13%	9%	-23%
COC(=O)C1=C(c2cccc(OCc3ccccc3)c2)C[C@@H]2CC[C@H]1N2C(=O)NCc1ccc(C(C)(C)C)cc1	2%[0.501 µM]	-25%	/	21%	-4%
C=CCN1CC[C@]23c4c5ccc(O)c4OC2[C@H](O)CC[C@@]3(O)[C@H]1C5 (stereo partly drawn)	/	-12%	/	17%	/
COc1ccccc1CCNCc1cc2c(cc1[N+](=O)[O-])OCO2	25µM*	3.5µM*	-16%	-55%	50µM*
COc1cc(/C=C2/SC(=S)N(Cc3ccccc3)C2=O)ccc1OCC(=O)O	5%[0.501 µM]	?	-25%	-12%	56µM*
CCOc1cc(/C=C2/C(=O)NC(=O)N(c3ccc(CC)cc3)C2=O)ccc1OC(=O)c1cccs1	29%[0.501 µM]	79µM*	79µM*	13%	50µM*
COc1ccccc1N1C(=O)NC(=O)/C(=C/c2ccc([N+](=O)[O-])s2)C1=O	8.9µM*	56µM*	22µM*	?	35µM*
CCCCn1c(O)c(/C=C2\C=Nc3ccccc32)c(=O)[nH]c1=O	71µM*	-22%	-8%	13%	-5%
CCOc1ccccc1N1C(=O)CC(=O)NC1=O	79µM*	-5%	-15%	6%[57 µM]	?
CCn1cc(C=C2C(=O)N(C)C(=O)N(C)C2=O)c2ccccc21	3%[0.501 µM]	-15%	7%	36%	6%
O=[N+]([O-])c1cc(F)c(N2CCCCCC2)cc1N1CCNCC1	/	-28%	3%	-2%	?
O=C(Oc1ccccc1)N1CCC2(CCN(Cc3nccs3)CC2)CC1	-6%[12.7 µM]	/	12%	/	/
CC(=O)OCC[N+](C)(C)C	16%[59 µM]	1%	20%	34%	5%
CCOC(=O)c1cc(CC)sc1/N=C/C1C(=O)NC(=S)NC1=O	45µM*	-14%	18µM*	9%	/
NCCCNCCSP(=O)(O)O	-6%[12.7 µM]	/	9%	/	/
CCCC(C)c1nnc(NC(=O)CCS(=O)(=O)c2ccccc2)s1 (stereo not drawn)	4µM*	50µM*	18µM*	?	?
CN(C)c1ccc(C(O)P(=O)(OC2CCCCC2)OC2CCCCC2)cc1 (stereo not drawn)	-18%[59 µM]	?	-14%	-5%	45µM*
O=C(NC1C(=O)NNC1c1ccc(Cl)cc1)c1ccc(F)cc1 (stereo not drawn)	?	-26%	-2%	8%	-14%
Cc1c(C(=O)N2CCC3(CC2)OCCO3)oc2ccc(S(=O)(=O)N3CCOCC3)cc12	2%[59 µM]	-13%	9%	27%	-5%
CC(=O)N1C[C@H](O)C[C@H]1C(=O)O	-16%[59 µM]	?	/	28%	8%
CC(C)C[C@H](NC(=O)[C@H](Cc1ccccc1)NC(=O)CNC(=O)[C@H](CO)NC(=O)[C@@H](N)Cc1ccc(O)cc1)C(=O)N[C@H](C(=O)O)[C@H](C)O	23%[59 µM]	/	-6%	/	/
O=P1(N(CCCl)CCCl)NCCCO1 (stereo not drawn)	18µM*!	-26%	-9%	24%	0%
CCOC(=O)CCCCCNC(=O)c1c(O)[nH]c(=O)[nH]c1=O	/	79µM*	/	4%	/
CC(C)=CCCC1(C)C=Cc2c(O)c3c(c(CC=C(C)C)c2O1)OC12C(=CC4CC1C(C)(C)OC2(C/C=C(/C)C(=O)O)C4=O)C3=O (stereo not drawn)	-39%[2.33 µM]	/	-88%	/	/
COc1ccccc1NS(=O)(=O)c1cc(NC(=O)c2ccc(Cl)nc2)ccc1N1CCCC1	/	56µM*	/	?	/
